Here are results for 40 compounds from PubChem BioAssay (NCATS).

Results filed as inconclusive are left out. A call without a number means that no potency is given here. Calls of active or inactive are those of the source. Calls follow the shape of the dose curve; as a rule, active = well fitted inhibition curve with a large enough effect; inconclusive = small, poorly fitted or top-dose-only effect; inactive = flat fitted curve, though single readings scatter.

Chain of Glutathione peroxidase 1 (Homo sapiens) (P07203 whole entry, looked up): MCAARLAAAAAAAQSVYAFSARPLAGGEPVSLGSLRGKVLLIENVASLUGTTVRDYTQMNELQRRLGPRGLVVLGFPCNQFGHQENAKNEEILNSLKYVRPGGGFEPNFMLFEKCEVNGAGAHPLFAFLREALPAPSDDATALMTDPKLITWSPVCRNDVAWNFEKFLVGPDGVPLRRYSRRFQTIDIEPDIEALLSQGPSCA

The assay addresses Glutathione peroxidase 1 (Homo sapiens) (UniProt P07203). The assay can be described thus: Primary qHTS Assay for Inhibitors of Recombinant Selenoprotein Glutathione Peroxidase 1 (GPX1) (AID 1845191). Also: nearly all actives have a fitted effect of over 65% in size. The settings on record: recombinant GPX1, GR-coupled NADPH fluorescence, 15 min; series mostly up to 48.8 µM. An excerpt: Assay Provider: Elias S.J. Arner MD PhD.
Department of Medical Biochemistry and Biophysics
Karolinska Institutet, Solna, Stockholm, Sweden
Selenoprotein glutathione peroxidases (GPX), like the ubiquitously expressed GPX1 and the ferroptosis modulator GPX4, enact their antioxidant activities by reducing hydroperoxides using glutathione. […] GPX1 and GPX4 inhibitors have thus shown promise as anti-cancer agents. Existing inhibitors are often promiscuous, or modulate GPX activity only indirectly, so novel direct inhibitors identified through screening against GPX1 and GPX4 could be valuable. Here, we developed optimized glutathione reductase (GR)-coupled GPX assays for the biochemical high-throughput screen (HTS) of almost 12,000 compounds with known mechanisms of action. Initial hits were triaged using a GR counter-screen, assessed for isoform specificity using a separate GPX2 assay, and were assessed for general selenocysteine-targeting activity using a thioredoxin reductase (TXNRD1) assay. With this suite of assays, we identified novel GPX1/GPX2- and GPX4-specific inhibitors and can here present a validated pipeline for future discovery research for selenoprotein-targeting agents.
SEQUENCE No. (e.g., 1, 2, 3, etc.); […] (e.g., Cells, Incubation, Reagent, etc.); VALUE; DESCRIPTION.
1; Reagent 1; 3 uL; GPx1 enzyme or no enzyme control in 1536-well, black, solid Greiner assay plate.
2; Compound; 25 nL; Kalypsis pin tool (Wako USA) equipped with a 1536-well pin head.
3; Incubation; 30 min; room temperature.
4; Reagent 2; 1 uL; 10 nM GPX1, 1 mM GSH, 0.5 mM CHP, 0.5 mM NADPH, 100 nM GR, 0.01% BSA substrate
5; Detection; Fluorescence; ViewLux microplate reader, excitation 340 nm and emission 450 nm.
6; Incubation; 15 min; room temperature.
7; Detection; Fluorescence; ViewLux microplate reader, excitation 340 nm and emission 450 nm.
NOTES (numbers refer to Sequence numbers above)
1. 3 uL of 16.66 nM GPX1 and 0.016% BSA in assay buffer (50 mM Tris-HCl, 2 mM EDTA (pH 7.5), 150 mM NaCl) was added to columns 3-48 of 1536-well assay plates using a BioRAPTR Flying Reagent Dispenser (Let's Go Robotics (LGR), Carlsbad, CA). A no-enzyme control (0.01% BSA in TES assay buffer) was added to columns 1-2.
2. 25 nL of test compounds and DMSO controls were added to each well with a pin tool (Kalypsys).
3. The assay plates were incubated for 30 minutes at room temperature.
4. 1 uL of master mix (500 nM glutathione reductase (GR), 5 mM reduced glutathione (GSH), 2.5 mM NADPH in assay buffer) was added. 1 uL of cumene hydroperoxide (CHP) ([2.5 mM] in 50% EtOH) was then added within 5 minutes to initiate the reaction. Final concentrations were: 10 nM GPX1, 1 mM GSH, 0.5 mM CHP, 0.5 mM NADPH, 100 nM GR, 0.01% BSA.
5. Initial fluorescence readout (t=0) at 340/450 nm was measured using a ViewLux multimodal detector (PerkinElmer, Waltham, MA).
7. Endpoint fluorescence readout (t=15) at 340/450 nm was measured 15 min after room temperature incubation.
With `OC[C@H]1O[C@@](CO)(O[C@H]2O[C@H](CO)[C@@H](O)[C@H](O)[C@H]2O)[C@@H](O)[C@@H]1O`, the Potency entry was “inactive”.

As for `C[C@H](NCCc1ccc(O)cc1)[C@H](O)c1ccc(O)cc1`, the Potency entry is “inactive”.

As to `CCCc1ccc(C(=O)O)cc1`, the Potency entry was “inactive”.

Consider `C[C@H](CCC(=O)O)[C@H]1CC[C@H]2[C@@H]3[C@H](O)C[C@@H]4C[C@H](O)CC[C@]4(C)[C@H]3C[C@H](O)[C@]12C`, for which the Potency entry was “inactive”.

In the case of `Cc1cc(-c2ccc(N=Nc3ccc4c(S(=O)(=O)O)cc(S(=O)(=O)O)c(N)c4c3O)c(C)c2)ccc1N=Nc1ccc2c(S(=O)(=O)O)cc(S(=O)(=O)O)c(N)c2c1O`, the Potency entry is “inactive”.

Regarding `O=C(O)CCC/C=C\C[C@@H]1[C@@H](/C=C/[C@@H](O)COc2cccc(Cl)c2)[C@H](O)C[C@@H]1O`, the Potency entry is “inactive”.

As for `Cc1ncc(C[n+]2csc(CCOP(=O)(O)OP(=O)(O)O)c2C)c(N)n1`, the activity, negative = inhibition is -4.18% [at 0.4 µM] (inactive).

`O=C(O)c1ccc(NC(=O)[C@H](Cc2ccc(O)cc2)NC(=O)c2ccccc2)cc1`: the Potency result was “inactive”.

`CCCCC[C@H](O)/C=C/[C@H]1[C@H](O)CC(=O)[C@@H]1CCCCCCC(=O)O`: the Potency entry was “inactive”.

In the case of `CN(C)CCC=C1c2ccccc2C(C)(C)c2ccccc21`, the Potency entry is “inactive”.

As for `O=S(=O)(O)CCCS(=O)(=O)O`, the Potency entry was “inactive”.

In the case of `FCOC(C(F)(F)F)C(F)(F)F`, the Potency result was “inactive”.

As for `COc1ccc([C@@H]2CC(=O)c3c(O)cc(O[C@@H]4O[C@H](CO[C@@H]5O[C@@H](C)[C@H](O)[C@@H](O)[C@H]5O)[C@@H](O)[C@H](O)[C@H]4O)cc3O2)cc1O`, the Potency entry was “inactive”.

Consider `CCOC(=O)C1=C(COCCN)NC(C)=C(C(=O)OC)C1c1ccccc1Cl` (stereo not given), for which the Potency entry was “inactive”.

Consider `O=C1CCC(=O)N1CO`, for which the Potency result was “inactive”.

Consider `CC(=O)[O][Al][O]C(C)=O`, for which the activity, negative = inhibition was -5.17% [at 9.52 µM] (inactive).

`O=C(O)Cc1cc(I)c(Oc2ccc(O)c(I)c2)c(I)c1`: the Potency entry was “inactive”.

Turning to `CNC(=O)c1c(I)c(C(=O)NCC(=O)Nc2c(I)c(C(=O)O)c(I)c(C(=O)NCCO)c2I)c(I)c(N(C)C(C)=O)c1I`, the Potency result is “inactive”.

For the compound `C=C1CC[C@H](O)CC1=C/C=C1\CCC[C@]2(C)[C@@H]([C@H](C)CCCC(C)(C)O)CC[C@@H]12`, the Potency result is “inactive”.

Take `CCOC(=O)Cc1ccc(-c2ccccc2)cc1`: the Potency entry was “inactive”.

Turning to `CO[C@H]1C[C@@H]2CC[C@@H](C)[C@@](O)(O2)C(=O)C(=O)N2CCCC[C@H]2C(=O)O[C@H]([C@H](C)C[C@@H]2CC[C@@H](OC(=O)C(C)(CO)CO)[C@H](OC)C2)CC(=O)[C@H](C)/C=C(\C)[C@@H](O)[C@@H](OC)C(=O)[C@H](C)C[C@H](C)/C=C/C=C/C=C/1C`, the Potency result is “inactive”.

Consider `CCCc1nc(C(C)(C)O)c(C(=O)OCc2oc(=O)oc2C)n1Cc1ccc(-c2ccccc2-c2nn[nH]n2)cc1`, for which the Potency entry was “inactive”.

As to `CC(=O)Nc1c(I)c(C(=O)N[C@H]2C(O)O[C@H](CO)[C@@H](O)[C@@H]2O)c(I)c(N(C)C(C)=O)c1I` (stereo not given in full), the Potency result was “inactive”.

For the compound `Cc1ncc(COP(=O)(O)O)c(CN)c1O`, the Potency result is “inactive”.

In the case of `CN1C(=O)OC(C)(C)C1=O`, the Potency result was “inactive”.

As to `O=P(O)(O)CP(=O)(O)O`, the Potency result was “inactive”.

With `C[N@+]12CCCC[C@@H]1CCC(=C(c1cccs1)c1cccs1)C2`, the Potency result was “inactive”.

In the case of `OCCN1CCN(CC/C=C2/c3ccccc3Sc3ccc(Cl)cc32)CC1`, the Potency entry was “inactive”.

As to `C[Se]CC[C@H](N)C(=O)O`, the Potency result is “inactive”.

For the compound `O=C(O)/C=C/c1ccccc1`, the Potency result is “inactive”.

On to `Cc1cccc(C)c1NC(=O)C1CCCCN1C` (stereo not given), for which the Potency entry was “inactive”.

`CC(C)=CCC/C(C)=C/CC/C(C)=C/CC/C(C)=C/CC1=C(C)C(=O)c2ccccc2C1=O`: the Potency result was “inactive”.

Turning to `CC(C)(C)c1ccc(CN2CCN(C(c3ccccc3)c3ccc(Cl)cc3)CC2)cc1` (stereo not given), the Potency result was “inactive”.

`C=C1[C@H](CO)[C@@H](O)C[C@@H]1n1cnc2c(=O)[nH]c(N)nc21`: the Potency result was “inactive”.

For `C=C1CC[C@H](O)CC1=C/C=C1\CCC[C@]2(C)[C@@H]([C@H](C)/C=C/[C@H](C)C(C)C)CC[C@@H]12`, the Potency entry is “inactive”.

Take `CC/C=C\C/C=C\C/C=C\C/C=C\C/C=C\C/C=C\CCC(=O)O`: the Potency result is “inactive”.

Regarding `COc1cc2c(cc1OC)[C@@H](Cc1cc(OC)c(OC)c(OC)c1)[N+](C)(CCCOC(=O)CC/C=C/CCC(=O)OCCC[N+]1(C)CCc3cc(OC)c(OC)cc3[C@H]1Cc1cc(OC)c(OC)c(OC)c1)CC2` (stereo not given in full), the Potency entry was “inactive”.

On to `COc1ccc2c(=O)c(C)c(-c3ccccc3)oc2c1CN(C)C`, for which the Potency entry was “inactive”.

For the compound `CC(=O)NCCCS(=O)(=O)O`, the Potency result is “inactive”.

With `C=CC[N+]1([C@H]2C[C@H]3[C@@H]4CC[C@H]5C[C@H](O)[C@@H](N6CCOCC6)C[C@]5(C)[C@H]4CC[C@]3(C)[C@H]2OC(C)=O)CCCC1`, the Potency entry was “inactive”.
